Screening results from PubChem BioAssay.
Shown are actives, neighbours in structure and some others; about 3.7% of the full set was active somewhere.
tim10-1 inh: growth inhibitors of tim10-1 mutant yeast, primary screen, luminescence, uHTS; S. cerevisiae tim10-1 ts strain growth, BacTiter-Glo, 24 h; inhibition, % at 20 µM; actives 2.2% (n = 330,000); AID 463190, 2010;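 active = inhibition of at least 40%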;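 also: mutant grown at 25 °C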
tim23-1 inh: growth inhibitors of tim23-1 mutant yeast, primary screen, luminescence, uHTS; inhibition, % at 20 µM; S. cerevisiae tim23-1 growth, BacTiter-Glo luminescence, 24 h; actives 1.3% (n = 330,000); AID 463212, 2010;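 active = growth inhibition of the mutant yeast at or above 50%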;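 also: temperature-sensitive mutant grown at 25 °C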
PfHsp90 yeast 2: growth inhibition of PfHsp90-expressing yeast, primary screen, antimalarial PfHsp90 inhibitor project, S. cerevisiae, BacTiter-Glo luminescence, single point, set 2; actives 0.32% (n = 310,000); inhibition, % at 9.4 µM; BacTiter-Glo ATP, 48 h; yeast lacking PDR1 and PDR3 efflux regulators;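 active = every replicate shows inhibition above about 80%, whatever the replicate mean, limit read from the data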
Rce1 inh: yeast Rce1p protease inhibitors, primary screen, biochemical, fluorescence, cell-free homogeneous; CAAX prenyl protease 2 (Saccharomyces cerevisiae (strain ATCC 204508 / S288c)), Q03530; yeast membranes, quenched prenylated peptide cleavage fluorescence; calls only; actives 0.27% (n = 290,000); AID 2563, 2010;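 active = fall in fluorescence gain of 50% or more versus controls, with final raw signal at or below 3038400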
Target sequence (Q03530 whole entry, looked up): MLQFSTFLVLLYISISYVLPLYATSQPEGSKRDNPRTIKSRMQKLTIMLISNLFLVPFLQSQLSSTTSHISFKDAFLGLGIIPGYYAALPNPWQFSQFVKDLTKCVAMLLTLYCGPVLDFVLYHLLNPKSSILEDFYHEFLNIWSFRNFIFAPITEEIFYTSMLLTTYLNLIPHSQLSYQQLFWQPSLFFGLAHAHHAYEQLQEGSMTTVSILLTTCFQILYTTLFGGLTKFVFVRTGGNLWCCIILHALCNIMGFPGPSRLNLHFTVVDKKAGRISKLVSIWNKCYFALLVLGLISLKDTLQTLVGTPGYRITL
TIM10 inh: growth inhibitors of isogenic TIM10 control yeast, primary screen, counter-screen for tim10-1 yeast inhibitor project, luminescence, uHTS; S. cerevisiae TIM10 strain growth, BacTiter-Glo luminescence, 24 h; inhibition, % at 10 µM; actives 1.4% (n = 330,000); AID 463195, 2010;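 active = inhibition of 40% or more at the single tested concentration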;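 also: wild-type TIM10 isogenic control strain grown at permissive 25 °C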
tim10-1 conf: growth inhibitors of tim10-1 mutant yeast, confirmation, single concentration, luminescence, S. cerevisiae | shares compounds with tim10-1 inh | S. cerevisiae tim10-1 ts strain growth, BacTiter-Glo, 24 h | inhibition, % at 20 µM | actives 56% (n = 7,400) | AID 463213, 2010;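 active = inhibition of yeast growth at or above a set limit in either of two repeat tests at 20 µM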;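 also: tim10-1 mutant grown at permissive 25 °C to find synthetic lethal compounds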
Of the large screens only hits and unclear results are named; the others gave an inactive call (follow-up assays come after a bar, where shown).

Cc1cc(CNC(=O)C2CCC(=O)N(Cc3ccccc3F)C2)nn1C (configuration not stated)	none
O=C1Nc2ccccc2/C1=C/c1cnc(-c2ccccc2)[nH]1	none
O=c1c2ccccc2nc(SCc2ccc([N+](=O)[O-])cc2)n1-c1ccccc1	tim10-1 inh 40 | tim10-1 conf 34
CCN(CC)S(=O)(=O)c1ccc2oc(C(=O)N3CCc4ccccc4C3)c(C)c2c1	tim10-1 inh 43 | tim10-1 conf 30
OCc1ccnc2oc3ccccc3c12	none
COCCCN1C(=O)C(=O)/C(=C(/O)c2ccc(C)cc2)C1/C=C/c1ccccc1 (configuration not stated)	none
Cc1ccc(-n2c(CNc3ccc(C)c(Cl)c3)n[nH]c2=S)cc1	tim10-1 inh 41 | tim10-1 conf inactive
Cc1sc(NC(=S)NC(=O)c2cccs2)nc1-c1ccc(C(C)C)cc1	none
COc1ccc(C)cc1NC(=O)CN1CCN(S(=O)(=O)c2ccc3ccccc3c2)CC1	none (no result: Rce1 inh)
COc1cccc(NC(=O)Nc2cc(C)ccc2OC)c1	tim10-1 inh 40 | tim10-1 conf inactive
O=C(NCc1cccnc1)/C(=C\c1ccc(-c2ccc(Cl)c(Cl)c2)o1)S(=O)(=O)c1ccccc1	none (no result: tim10-1 inh, tim23-1 inh, TIM10 inh)
CC(C)(C)C(=O)NNC(=O)COc1ccc2ccccc2c1Br	none
O=C(CNC(=O)c1ccc2c(c1)OCO2)N/N=C/c1cc(Br)ccc1O	none
N#Cc1ncc(Cc2ccccc2)nc1C#N	tim10-1 inh 41 | tim10-1 conf 38
FC(F)(F)c1cccc(N2CCN(c3nnnn3-c3ccccc3)CC2)c1	tim10-1 inh 42.8 | tim10-1 conf inactive
O=c1cc(CSc2ccc(Cl)cc2)nc(-c2ccncc2)[nH]1	none
C=CCOC(=O)/C(=C\c1ccccc1)NC(=O)c1ccc(C)cc1	tim10-1 inh 40 | tim10-1 conf inactive
Cc1cccc(-c2noc(C(C)NC(=O)c3ccco3)n2)c1 (configuration not stated)	none
Cc1cccc(-c2oc3ccccc3c2C#CCCO)c1	tim10-1 inh 44.9, Rce1 inh active | tim10-1 conf inactive
COC(=O)[C@]1(CC(C)C)N[C@H](c2ccc(-c3ccc(F)cc3)c(OC)c2)[C@@H]2C(=O)N(C)C(=O)[C@@H]21	none
Cc1cc(C)c(OCC(=O)Nc2ccccc2N2CCCCC2)c(C)c1	none
COc1ccc(-n2cnnc2SCC(=O)c2cc(C)n(Cc3cccs3)c2C)cc1	tim10-1 inh 44 | tim10-1 conf inactive
O=C(O)c1ccc(OCC(O)Cn2c3ccccc3c3ccccc32)cc1 (configuration not stated)	none
CCOc1ccccc1CN(CCc1ccc2c(c1)OCO2)Cc1ccccn1	none
CN1N=C(c2ccc(Cl)cc2)CC(c2ccc(Cl)cc2)C1=O (configuration not stated)	tim10-1 inh 42 | tim10-1 conf inactive
CCc1nc(N2CCCCC2)c2oc3ccccc3c2n1	tim10-1 inh 41 | tim10-1 conf inactive
CC(=O)Nc1ccccc1-c1nc2ccccc2nc1OCC(=O)c1ccc(Cl)cc1	none
CCOC(=O)c1sc2nc3c(cc2c1N)COC(C)(C)C3	tim10-1 inh 40 (no result: Rce1 inh) | tim10-1 conf inactive
O=C(Cn1nnc2c(cnn2-c2ccc(F)cc2)c1=O)Nc1ccccc1C(F)(F)F	none
O=C(CN(C1CCCCC1)S(=O)(=O)c1ccc(F)cc1)Nc1ccc2c(c1)OCO2	tim10-1 inh 45 | tim10-1 conf inactive
Cc1nc(NS(=O)(=O)c2cccs2)c2c3c(sc2n1)CCC3	tim10-1 inh 44 (no result: PfHsp90 yeast 2) | tim10-1 conf 29
CC(C)Cn1c(N)c(C(=O)COC(=O)Cc2cccc(C(F)(F)F)c2)c(=O)n(C)c1=O	none
Cc1ccc(Cn2ncc3c(NN)ncnc32)cc1	none
CC(C)CNC(=S)Nc1ccc(Oc2ccccc2)cc1	tim10-1 inh 43 | tim10-1 conf inactive
